Data on 34 compounds can be found in PubChem BioAssay (Tox21).

SMILES strings stand for the structures. Values without a mark were called inactive. Activity calls are given as the source filed them. Calls come from the whole dose curve; as a rule, active = well fitted activation curve with a large enough effect in the repeat runs; inconclusive = weak or mixed curves; inactive = flat fitted curve, though single readings scatter.
% is set by controls: 0 for no effect and ±100 for the full control effect.

The nature of this assay: Caspase-3/7 induction in CHO-K1 cells by small molecules, qHTS assay (AID 1346980). Note: nearly all actives have a fitted effect of over 15% in size. The note with it: CHO-K1 caspase-3/7 induction, Caspase-Glo luminescence, 17 h; series mostly up to 92.4 µM. The gist of the method:
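Wild-type cells were seeded at 1,500 per well and settled 5 hr at 37 C, 5% CO2, then exposed to DMSO-dissolved compounds for 17 hr. Caspase-Glo 3/7 reagent was added, and luminescence was read after 30min at room temperature.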
In general terms: In qHTS, concentration-response curves come from the screen itself.
Regarding `CN1CCN(c2c(F)cc3c(=O)c(C(=O)O)cn4c3c2SCC4)CC1`, the result was inactive.

For the compound `CCN[C@H]1CN(CCCOC)S(=O)(=O)c2sc(S(N)(=O)=O)cc21`, the compound was called inactive. In the case of `C[C@@H]1CN(c2c(F)c(N)c3c(=O)c(C(=O)O)cn(C4CC4)c3c2F)C[C@H](C)N1`, the caspase-3/7 activation is -1.56% [at 19 µM]. Consider `CCc1cc(Cl)c(OC)c(C(=O)NC[C@@H]2CCCN2CC)c1O`, for which the outcome was inactive. On the same count and under the same terms, then `CCCCNCCCC`, with “inactive”.

Regarding `NC1=NCC2c3ccccc3Cc3ccccc3N12` (centres undefined), the compound was classed as inactive. `CCCNC(C)C(=O)Nc1c(C)csc1C(=O)OC` (centres undefined): the compound was called inactive. `O=C(O)[C@@H](O)[C@H](O)[C@H](O)[C@@H](O)C(=O)O`: the result was inactive. Still for that read-out and setting: then `CO[C@@]1(NC(=O)CSCC#N)C(=O)N2C(C(=O)O)=C(CSc3nnnn3C)CS[C@@H]21`, with “inactive”; and `CCCCCCCCCCCCCCCCOP(=O)([O-])OCC[N+](C)(C)C`, with “inactive”. Turning to `CN(C)Cc1ccccc1`, the outcome was inactive.

Consider `NCCC(O)(P(=O)(O)O)P(=O)(O)O`, for which the compound was called inactive. Consider `CCCC(CCC)(C(=O)OCC)C(=O)OCC`, for which the compound was called inactive. On to `C[C@@H]1CN(c2c(F)c(F)c3c(=O)c(C(=O)O)cn(C4CC4)c3c2F)C[C@H](C)N1`, for which the caspase-3/7 activation was 0.203% [at 19 µM]. For the compound `C[C@@H](N)C(=O)O`, the result was inactive.

For the compound `O=C1CCCc2ccccc21`, the result was inactive. Still for that read-out and setting: then `CC1(C)O[C@@H]2C[C@H]3[C@@H]4CCC5=CC(=O)CC[C@]5(C)[C@@]4(F)[C@@H](O)C[C@]3(C)[C@]2(C(=O)CCl)O1`, with “inactive”; and `CC(C)C(=O)OC/C=C/c1ccccc1`, with “inactive”. Same read-out and setting: then `O=C(O[C@@H](C(=O)O)[C@@H](OC(=O)c1ccccc1)C(=O)O)c1ccccc1`, with “inactive”; and `CCOC(=O)c1cc(=O)c2c(OCC(COc3cccc4oc(C(=O)OCC)cc(=O)c34)OC(=O)[C@@H](N)CCCCN)cccc2o1`, with “inactive”. The same measure, in the same setting: next, `C=CCCCCCCCCO`: “inactive”.

For the compound `CN1C(=O)CC(c2ccccc2)C1=O` (centres undefined), the result was inactive. As for `CCCc1c2oc(C(=O)O)cc(=O)c2cc2c(=O)cc(C(=O)O)n(CC)c12`, the call was inactive. Same read-out and setting: then `CN1CCN(N)CC1`, with “inactive”. Still for that read-out and setting: then `CCc1nnc(NS(=O)(=O)c2ccc(N)cc2)s1`, with “inactive”. Same read-out and setting: then `CCCCC(=O)O[C@]1(C(=O)CO)[C@H](C)C[C@H]2[C@@H]3CCC4=CC(=O)C=C[C@]4(C)[C@@]3(F)[C@@H](O)C[C@@]21C`, with “inactive”; and `CCOc1ccc2nc(N)sc2c1`, with “inactive”; and `OCCN(CCO)CCN(CCO)CCO`, with “inactive”. Regarding `Cc1ccc([N+](=O)[O-])cc1Cl`, the result was inactive.

As for `Cc1ccc(C)c(N)c1`, the outcome was inactive. As for `NC(=O)Cc1cccc(C(=O)c2ccccc2)c1N`, the compound was classed as inactive. On the same count and under the same terms, next, `CCC/C=C/CO`: “inactive”; `CCCCc1ccc2nc(NC(=O)OC)[nH]c2c1`: “inactive”.

Consider `CCN(CC)CCNC(=O)COc1ccc(Cl)cc1`, for which the outcome was inactive.
